The values that follow come from PubChem BioAssay (Tox21).

Inconclusive results are not listed. Where a call stands in place of a potency, no number is given. A number with no mark means an inactive call. Activity calls are given as the source filed them. Calls come from the whole dose curve; as a rule, active = well fitted cell-killing curve with a large enough effect in the repeat runs; inconclusive = weak or mixed curves, or effect the other way; inactive = flat fitted curve, though single readings scatter.

Assay [1] can be described thus: cAMP Responsive Elements (CRE) small molecule antagonists, cell-based qHTS assay: qHTS cell viability counter screen (AID 2060913). Note: nearly all actives have a fitted effect of over 40% in size. The method, boiled down: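 Viability of NKH477-stimulated (0.25 uM final) CRE-bla HEK293T cells is measured by CellTiter-Glo luminescence following 3 hrs compound exposure at 37 C.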
Assay [2] is described as follows: cAMP Responsive Elements (CRE) small molecule agonists, cell-based qHTS assay: qHTS cell viability counter screen (AID 2060914). Note: nearly all actives have a fitted effect of over 50% in size. The method, boiled down: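 Cells are seeded and incubated 18 h, treated with compounds in DMSO for 3 h, read for the bla reporter, then given CellTiter-Glo; luminescence is measured after 30 min at room temperature.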
On the technique in general: In qHTS, concentration-response curves come from the screen itself.
Potency is the fitted concentration of half-maximal effect.

For the compound `CC(C)=CC1C(C(=O)OCN2C(=O)C3=C(CCCC3)C2=O)C1(C)C` (stereo unspecified), the Potency entry in assay [1] and in assay [2] was “inactive” each time.
`COC(C)(C)CCC[C@H](C)C/C=C/C(C)=C/C(=O)OC(C)C`: the Potency entry in assay [1] and in assay [2] was “inactive” each time.
Turning to `CCOP(=S)(OCC)O/N=C(\C#N)c1ccccc1`, the Potency entry in assay [1] and in assay [2] was “inactive” throughout.
As for `CC(Cl)(Cl)[N+](=O)[O-]`, the Potency result in assay [1] and in assay [2] was “inactive” throughout.
With `CCS(=O)(=O)c1cccnc1S(=O)(=O)NC(=O)Nc1nc(OC)cc(OC)n1`, the Potency entry in assay [1] and in assay [2] was “inactive” throughout.
Turning to `O=C1C(Cl)=C(Cl)C(=O)c2ccccc21`, the Potency entry in assay [1] and in assay [2] was “inactive” throughout.
With `CCSC(=O)N(CC)C1CCCCC1`, the Potency entry in assay [1] and in assay [2] was “inactive” in each case.
Consider `O=[N+]([O-])c1cccc(O)c1`, for which the Potency result in assay [1] and in assay [2] was “inactive” throughout.
Take `OCC(Br)CBr` (stereo unspecified): the Potency entry in assay [1] and in assay [2] was “inactive” throughout.
As to `CCOC(=O)Nc1cccc(OC(=O)Nc2ccccc2)c1`, the Potency result in assay [1] and in assay [2] was “inactive” throughout.
For the compound `Nc1ccc(-c2ccc(N)c(N)c2)cc1N`, the Potency result in assay [1] and in assay [2] was “inactive” each time.
In the case of `CC(C)(C)c1ccc(CCOc2ncnc3ccccc23)cc1`, the Potency result in assay [1] and in assay [2] was “inactive” in each case.
With `Cc1nc(N)nc(N)n1`, the Potency entry in assay [1] and in assay [2] was “inactive” in each case.
For the compound `C1CN2CCN1CC2`, the Potency entry in assay [1] and in assay [2] was “inactive” throughout.
Take `CCSC(=O)Cl`: the Potency result in assay [1] and in assay [2] was “inactive” throughout.
On to `O=P(Cl)(Cl)Cl`, for which the Potency entry in assay [1] and in assay [2] was “inactive” throughout.
In the case of `CCOP(=S)(Oc1ccc([N+](=O)[O-])cc1)c1ccccc1` (stereo unspecified), the Potency entry in assay [2] is “inactive”.
In the case of `COP(=S)(OC)Oc1ccc(S(=O)(=O)N(C)C)cc1`, the Potency entry in assay [1] and in assay [2] was “inactive” in each case.
For the compound `CCCCCCCCCCCCCC[P+](CCCCCC)(CCCCCC)CCCCCC` (tested in a mixture with another compound), the Potency in assay [1] is 24.3 µM (active); in assay [2], 21.7 µM (active).
In the case of `Sc1ccccc1`, the Potency entry in assay [1] and in assay [2] was “inactive” throughout.
For the compound `CCCCCBr`, the Potency entry in assay [2] is “inactive”.
Regarding `C[N+](C)(C)CCCl`, the Potency entry in assay [1] and in assay [2] was “inactive” throughout.
`CC(CCc1ccccc1)NC(C)C(O)c1ccc(O)cc1` (stereo unspecified): the Potency result in assay [1] and in assay [2] was “inactive” each time.
For `CSc1nc(NC(C)C)nc(NC(C)C)n1`, the Potency entry in assay [1] and in assay [2] was “inactive” throughout.
Take `CC(C)(c1ccc(O)c(-c2ccccc2)c1)c1ccc(O)c(-c2ccccc2)c1`: the Potency in assay [2] was 61.1 µM (active).
As for `CN/C(=N\[N+](=O)[O-])NCC1CCOC1` (stereo unspecified), the Potency result in assay [1] and in assay [2] was “inactive” in each case.
Regarding `CCOP(=O)(OCC)O/C(=C/Cl)c1ccc(Cl)cc1Cl`, in assay [2], the Potency entry is “inactive”.
Regarding `N#Cc1ccccc1Cl`, the Potency result in assay [1] and in assay [2] was “inactive” each time.
On to `CN(N=O)c1ccccc1`, for which the Potency entry in assay [1] and in assay [2] was “inactive” each time.
In the case of `Nc1ccc(-c2ccccc2)cc1`, the Potency result in assay [1] and in assay [2] was “inactive” throughout.
Turning to `O=C1c2ccccc2C(=O)c2ccccc21`, the viability change, negative = cytotoxic in assay [1] was 7.37% [at 18.9 µM]. Besides, the activity change, negative = cytotoxicity in assay [2] is 0.739% [at 18.9 µM].
With `N#Cc1ccc(N(CC(N)=O)CC(F)(F)F)cc1C(F)(F)F`, the Potency entry in assay [1] and in assay [2] was “inactive” each time.
In the case of `Cc1ccc(O)c(C)c1`, the Potency entry in assay [1] and in assay [2] was “inactive” each time.
Regarding `Cc1cccc(C)c1NC(=O)CN1CCCC1=O`, the Potency entry in assay [2] is “inactive”.
Regarding `Nc1ccccc1C(=O)OC/C=C/c1ccccc1`, the Potency entry in assay [2] was “inactive”.
`COP(=O)(OC)OC(Br)C(Cl)(Cl)Br` (stereo unspecified): the Potency result in assay [1] and in assay [2] was “inactive” each time.
